Reference: article PMC5540273 (PLoS ONE, 2017)
Where “and” joins values, the source holds several entries; their conditions need not be identical. Equal entries are not always repeated. Where two headings read alike, the source gives them in different places.

Assays:
MARK3 = details: concentration: 1 μM, replicates: in singlicate; n = 1
MARK4 = details: concentration: 1 μM, replicates: in singlicate, n = 1
MAST1 = details: concentration: 1 μM, replicates: in singlicate, n = 1
MEK1 = test system: T1, MEK1; details: concentration: 1 μM, replicates: in singlicate, n = 1
T1 construct: gene MAP2K1

MEK2 = test system: T2, MEK2; details: concentration: 1 μM, replicates: in singlicate, n = 1
T2 construct: gene MAP2K2

MEK3 = test system: T3, MEK3; details: concentration: 1 μM, replicates: in singlicate, n = 1
T3 construct: gene MAP2K3

MEK4 = test system: T4, MEK4; details: concentration: 1 μM, replicates: in singlicate, n = 1
T4 construct: gene MAP2K4

MEK5 = test system: T5, MEK5; details: concentration: 1 μM, replicates: in singlicate, n = 1
T5 construct: gene MAP2K5

MEK6 = test system: T6, MEK6; details: concentration: 1 μM, replicates: in singlicate; n = 1
T6 construct: gene MAP2K6

MELK = details: concentration: 1 μM, replicates: in singlicate, n = 1
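Also: KINOMEscan kinase panel screen.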

| SMILES | %Inh (MARK3) [%] | %Inh (MARK4; 1 µM) | %Inh (MAST1; 1 µM) | %Inh (MEK1; 1 µM) | %Inh (MEK2; 1 µM) | %Inh (MEK3; 1 µM) | %Inh (MEK4; 1 µM) | %Inh (MEK5; 1 µM) | %Inh (MEK6) [%] | %Inh (MELK; 1 µM) | %Inh (MARK4) [%] | %Inh (MAST1) [%] | %Inh (MEK1) [%] | %Inh (MEK2) [%] | %Inh (MEK3) [%] | %Inh (MEK4) [%] | %Inh (MEK5) [%] | %Inh (MELK) [%] |
| --- | --- | --- | --- | --- | --- | --- | --- | --- | --- | --- | --- | --- | --- | --- | --- | --- | --- | --- |
| COc1ccc(-c2nc3n(c2-c2ccncc2)CCC3)cc1 [SKF-104493] | 0 | 17% and 0% | 49% and 11% | 0% and 12% | 29% and 5% | 1% and 0% | 67% and 12% | 24% and 0% | 0 | 0% and 15% | – | – | – | – | – | – | – | – |
| Cn1ccc2ncnc(Oc3ccc(NC(=O)Nc4cccnc4)c(Cl)c3)c21 | 0 | – | – | – | – | – | – | – | 0 | – | 4 | 0 | 0 | 0 | 0 | 0 | 5 | 10 |
| Nc1nc(-c2cccnc2)c(-c2ccnc3ccccc23)s1 [GW684083] | 0 | – | – | – | – | – | – | – | 0 | – | 0 | 22 | 0 | 0 | 0 | 1 | 70 | 6 |
| CN1c2ccc(-c3ccc(C(=O)NCCO)cc3)cc2-c2[nH]ncc2S1(=O)=O | 0 | – | – | – | – | – | – | – | 1 | – | 35 | 0 | 0 | 27 | 25 | 0 | 68 | 32 |
| COC(=O)c1cccc(NC(=O)NCCNc2ccnc(Nc3ccc(F)cc3)n2)c1 [GSK1379883] | 0 | – | – | – | – | – | – | – | 0 | – | 2 | 0 | 1 | 0 | 0 | 13 | 9 | 17 |
| Cl.Fc1ccccc1COc1ccc(Nc2ncnc3ccc(-c4nnc(C(F)(F)F)o4)cc23)cc1Cl [GW424170] | 0 | – | – | – | – | – | – | – | 0 | – | 0 | 0 | 0 | 0 | 0 | 28 | 10 | 0 |
| O=C(Nc1ccccc1)Nc1ccc(Oc2ccc3nccn3n2)cc1 | 9 | – | – | – | – | – | – | – | 0 | – | 7 | 0 | 17 | 32 | 0 | 0 | 0 | 10 |
| CCc1nc(-c2cccc(C)c2)c(-c2ccnc(NC(=O)c3ccccc3)c2)s1 | 0 | – | – | – | – | – | – | – | 0 | – | 28 | 25 | 5 | 2 | 7 | 4 | 54 | 22 |
| CCn1c(-c2ccncc2)nc2cnccc21 [SB-735216] | 96.1 | – | – | – | – | – | – | – | 0 | – | 8 | 37 | 5 | 11 | 34 | 7 | 25 | 0 |
| O=C(NCCCN1CCCC1=O)c1cnc(NCc2cc(Cl)ccc2Cl)nc1NC1CCNCC1 | 0 | – | – | – | – | – | – | – | 0 | – | 0 | 0 | 0 | 3 | 0 | 0 | 0 | 0 |
| Cc1cc(N2CCC(NS(=O)(=O)c3ccc(F)cc3)CC2)nc(Nc2cccc(C#N)c2)n1.O=C(O)C(F)(F)F [GSK1653537] | 0 | – | – | – | – | – | – | – | 62 | – | 9 | 0 | 0 | 0 | 0 | 78 | 19 | 5 |
| Nc1nc(-c2ccc3c(N)n[nH]c3c2)cc(N2CCCCC2)n1 [GSK2228768] | 0 | – | – | – | – | – | – | – | 0 | – | 0 | 0 | 0 | 0 | 2 | 0 | 8 | 0 |
| Cl.c1ccc(Cn2ccc3cc(Nc4ncnc5ccccc45)ccc32)cc1 [GW275568] | 1 | – | – | – | – | – | – | – | 5 | – | 30 | 0 | 14 | 6 | 11 | 19 | 84 | 9 |
| COc1ccc(NC(=O)c2ccc(-c3cc(-c4nnc(C)o4)ccc3C)cc2)cc1 [GW595885] | 0 | – | – | – | – | – | – | – | 0 | – | 0 | 5 | 0 | 0 | 0 | 9 | 0 | 0 |
| FC(F)(F)c1ccc(-c2cc(-c3c[nH]nc3-c3ccccn3)ccn2)cc1 [GW599550] | 0 | – | – | – | – | – | – | – | 0 | – | 2 | 0 | 5 | 0 | 0 | 18 | 8 | 0 |
| CS(=O)(=O)CCNCc1ccc(-c2ccc3ncnc(Nc4ccc(OCc5ccccc5)c(Cl)c4)c3c2)o1.Cl [GW574783] | 3 | – | – | – | – | – | – | – | 0 | – | 9 | 23 | 10 | 0 | 3 | 15 | 85 | 23 |

| SMILES | %Inh (MARK3) [%] | %Inh (MARK4; 1 µM) | %Inh (MAST1; 1 µM) | %Inh (MEK1; 1 µM) | %Inh (MEK2; 1 µM) | %Inh (MEK3; 1 µM) | %Inh (MEK4; 1 µM) | %Inh (MEK5; 1 µM) | %Inh (MEK6) [%] | %Inh (MELK; 1 µM) | %Inh (MARK4) [%] | %Inh (MAST1) [%] | %Inh (MEK1) [%] | %Inh (MEK2) [%] | %Inh (MEK3) [%] | %Inh (MEK4) [%] | %Inh (MEK5) [%] | %Inh (MELK) [%] |
| --- | --- | --- | --- | --- | --- | --- | --- | --- | --- | --- | --- | --- | --- | --- | --- | --- | --- | --- |
| Cn1cc(-c2ccc3c(c2)CCN3C(=O)Cc2cccc(C(F)(F)F)c2)c2c(N)ncnc21 [GSK2606414] | 0 | – | – | – | – | – | – | – | 0 | – | 7 | 0 | 0 | 0 | 0 | 22 | 6 | 8 |
| FC(F)(F)c1cc(Nc2nccc(-c3c(-c4ccc(Cl)cc4)nn4ncccc34)n2)ccc1Cl [GW829351] | 0 | – | – | – | – | – | – | – | 0 | – | 17 | 20 | 6 | 21 | 0 | 0 | 1 | 0 |
| CCCc1ccc(S(=O)(=O)NC2CCN(c3ccnc(Nc4ccc(OC)cc4)n3)C2)cc1 (stereo not shown) [GSK1379737] | 0 | – | – | – | – | – | – | – | 0 | – | 0 | 43 | 0 | 0 | 0 | 12 | 0 | 0 |
| Oc1ccc2ncnc(Nc3ccc(OCc4ccccc4)cc3)c2c1 [GI262866] | 22 | – | – | – | – | – | – | – | 0 | – | 0 | 0 | 18 | 2 | 0 | 11 | 99.1 | 0 |
| CNc1nccc(-c2c(-c3ccc(F)cc3)ncn2C2CCN(C)CC2)n1 [SB-222903] | 18 | – | – | – | – | – | – | – | 0 | – | 16 | 10 | 8 | 26 | 1 | 0 | 37 | 0 |
| Fc1cccc(COc2ccc(Nc3ncnc4nn5ccccc5c34)cc2Cl)c1 [GW689066] | 0 | – | – | – | – | – | – | – | 0 | – | 0 | 23 | 0 | 0 | 0 | 8 | 45 | 5 |
| CSc1nn2c(=O)cc(N3CCOCC3)nc2n1Cc1cccc(Cl)c1Cl [GSK2347225] | 2 | – | – | – | – | – | – | – | 0 | – | 3 | 0 | 0 | 5 | 0 | 33 | 48 | 18 |
| Cc1ccc(O)cc1Nc1cc(C(F)(F)F)nc2ccc(-c3ccncc3)cc12 [GW630823] | 0 | – | – | – | – | – | – | – | 0 | – | 4 | 0 | 0 | 5 | 0 | 0 | 0 | 0 |
| Nc1nccc2scc(-c3ccc4c(c3)CCN4C(=O)Cc3cc(F)ccc3F)c12 [GSK2587663] | 4 | – | – | – | – | – | – | – | 0 | – | 0 | 9 | 0 | 0 | 0 | 5 | 67 | 0 |
| Clc1cc(Nc2ncnc3cc[nH]c23)ccc1OCc1ccccn1 | 5 | – | – | – | – | – | – | – | 17 | – | 4 | 45 | 17 | 23 | 19 | 11 | 76 | 0 |
| COc1cc2c(Nc3cccc(NC(=O)c4ccccc4)c3)ncnc2cc1OCCCN1CCOCC1 [GSK223810] | 0 | – | – | – | – | – | – | – | 0 | – | 22 | 0 | 0 | 3 | 7 | 4 | 80 | 15 |
| NC(=O)c1sc(-n2cnc3ccccc32)cc1OCc1ccccc1F [GSK1024306] | 0 | – | – | – | – | – | – | – | 0 | – | 1 | 11 | 0 | 0 | 0 | 20 | 69 | 23 |
| OCCOCCn1ccc2ncnc(Nc3ccc(Oc4cccc(Cl)c4)c(Cl)c3)c21 | 0 | – | – | – | – | – | – | – | 0 | – | 31 | 0 | 8 | 40 | 0 | 0 | 89 | 0 |
| COc1ccc(-c2oc3ncnc(N)c3c2-c2ccc(OC)cc2)cc1 [SB-589132] | 2 | – | – | – | – | – | – | – | 0 | – | 0 | 53 | 0 | 0 | 0 | 0 | 88 | 8 |
| Clc1ccc(-c2cc(-c3c[nH]nc3-c3ccccn3)ccn2)cc1 [GW681251] | 0 | – | – | – | – | – | – | – | 0 | – | 0 | 0 | 39 | 0 | 0 | 2 | 0 | 40 |
